Measurements published in PubChem BioAssay AID1159580 (chemical genetic matrix, 2015).
“And” between values parts separate entries of the source, which are not always exact repeats. Equal values may be shown once. About 2,000 (36%) of roughly 5,500 compounds were called active. Not shown: some 18% with an inconclusive outcome. No stated cut-off is given here; in the data, active means normalized growth mostly below about 0.91 (no sharp cut-off); inconclusive means no clear call, values can overlap the other calls; inactive means mostly above about 0.92. The list shows a part of the results.

Experiment: chemical genetic growth profiling, strain panel (AID 1159580);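 further: tested at 20 µM; growth read once vehicle control cultures reached saturation at 30 °C; 1 = growth at the plate median or of vehicle wells; lower values mean less growth of the strain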
Details: S. cerevisiae deletion strains, growth OD

Measured: normalized growth

CC(C)/C(O)=C1/C(=O)O[C@@H](c2ccoc2)[C@]2(C)C(O)[C@@H](O)[C@@]34OC5(C)OC67CC(C)(C(O)[C@]6(O)[C@@H](O)[C@]3(O5)C12)[C@H](CC(=O)O)[C@]74C (stereo partly drawn)
inactive: locus YAL021C, strain ccr4, hits give low values 0.945 | locus YAL026C, strain drs2, hits give low values 1.01 | locus YAL030W, strain snc1, hits give low values 0.979 | locus YBL061C, strain skt5, hits give low values 1.01 | locus YBR009C, strain hhf1, hits give low values 0.993 | locus YBR021W, strain FUR4, hits give low values 0.991 | locus YBR023C, strain chs3, hits give low values 0.992 | locus YBR171W, strain sec66, hits give low values 1.01 | locus YBR229C, strain ROT2, hits give low values 1 | locus YBR231C, strain swc5, hits give low values 1.03 | locus YBR279W, strain paf1, hits give low values 0.997 | locus YCL011C, strain gbp2, hits give low values 0.975 | locus YCL016C, strain dcc1, hits give low values 0.982 | locus YCL029C, strain bik1, hits give low values 0.997 | locus YCL061C, strain MRC1, hits give low values 0.998 | locus YCL069W, strain vba3, hits give low values 0.981 | locus YCR088W, strain abp1, hits give low values 0.994 | locus YDL005C, strain med2, hits give low values 0.985 | locus YDL035C, strain GPR1, hits give low values 0.993 | locus YDL040C, strain nat1, hits give low values 0.995 | locus YDL074C, strain BRE1, hits give low values 1 | locus YDL101C, strain DUN1, hits give low values 1.01 | locus YDL185W, strain tfp1, hits give low values 1.02 | locus YDL192W, strain arf1, hits give low values 1.01 | locus YDR001C, strain nth1, hits give low values 0.974 | locus YDR069C, strain doa4, hits give low values 1.02 | locus YDR101C, strain arx1, hits give low values 0.986 | locus YDR137W, strain rgp1, hits give low values 0.992 | locus YDR150W, strain NUM1, hits give low values 0.965 | locus YDR159W, strain sac3, hits give low values 1.06 | locus YDR162C, strain NBP2, hits give low values 1.01 | locus YDR195W, strain ref2 0.974 | locus YDR297W, strain sur2, hits give low values 1.01 | locus YDR318W, strain mcm21, hits give low values 1.01 | locus YDR334W, strain swr1, hits give low values 0.988 | locus YDR335W, strain msn5, hits give low values 0.987 | locus YDR388W, hits give low values 1 | locus YDR392W, strain spt3, hits give low values 0.933 | locus YDR502C, strain sam2, hits give low values 1.01 | locus YEL003W, strain gim4, hits give low values 1.01 | locus YEL037C, strain rad23, hits give low values 0.99 | locus YEL061C, strain CIN8 (second series), hits give low values 0.985 | locus YER015W, strain faa2, hits give low values 1.01 | locus YER016W, strain bim1, hits give low values 0.998 | locus YER110C, hits give low values 1.01 | locus YER111C, strain swi4, hits give low values 0.981 | locus YER155C, strain BEM2 (second series), hits give low values 1.04 | locus YER155C, strain BEM2, hits give low values 1 | locus YER167W, strain BCK2, hits give low values 0.996 | locus YFR010W, strain ubp6, hits give low values 1.01 | locus YGL078C, strain dbp3, hits give low values 1.02 | locus YGL086W, strain mad1, hits give low values 1 | locus YGL167C, strain pmr1, hits give low values 0.993 | locus YGL173C, strain kem1, hits give low values 1.02 | locus YGL227W, strain vid30, hits give low values 0.993 | locus YGL240W, strain doc1, hits give low values 1.02 | locus YGL248W, strain PDE1, hits give low values 0.997 | locus YGL253W, strain hxk2, hits give low values 1.01 | locus YGR135W, strain pre9, hits give low values 1.02 | locus YGR229C, strain SMI1, hits give low values 0.991 | locus YGR252W, strain gcn5, hits give low values 0.988 | locus YHR013C, strain ard1, hits give low values 0.976 | locus YHR027C, strain rpn1, hits give low values 0.994 | locus YHR030C, strain SLT2, hits give low values 0.951 | locus YHR079C, strain IRE1 (second series), hits give low values 1.01 | locus YHR079C, strain IRE1, hits give low values 0.984 | locus YHR094C, strain hxt1, hits give low values 1.01 | locus YHR129C, strain ARP1, hits give low values 0.999 | locus YHR142W, strain chs7, hits give low values 0.945 | locus YHR200W, strain rpn10, hits give low values 1.01 | locus YIL066C, strain RNR3, hits give low values 0.991 | locus YIL073C, strain SPO22, hits give low values 1.06 | locus YIL125W, strain kgd1, hits give low values 1 | locus YIR030C, strain dcg1, hits give low values 1.01 | locus YJL092W, strain hpr5, hits give low values 0.989 | locus YJL095W, strain BCK1 (second series), hits give low values 1 | locus YJL095W, strain BCK1, hits give low values 1.03 and 0.971 | locus YJL115W, strain asf1, hits give low values 0.977 | locus YJL129C, strain trk1, hits give low values 0.997 | locus YJL134W, strain LCB3, hits give low values 0.993 | locus YJL154C, strain vps35, hits give low values 0.98 | locus YJL164C, strain tpk1, hits give low values 0.958 | locus YJL166W, strain qcr8, hits give low values 1 | locus YJL168C, strain set2, hits give low values 1.01 | locus YJL187C, strain SWE1 (second series), hits give low values 1.01 | locus YJR066W, strain TOR1, hits give low values 0.926 | locus YJR075W, strain HOC1, hits give low values 1 | locus YKL009W, strain mrt4, hits give low values 1.02 | locus YKL068W, hits give low values 0.999 | locus YKL085W, strain MDH1 (second series), hits give low values 1.01 | locus YKL085W, strain MDH1, hits give low values 1.01 | locus YKL160W, strain elf1, hits give low values 0.962 | locus YKL190W, strain CNB1, hits give low values 0.986 | locus YKR001C, strain vps1, hits give low values 1.01 | locus YKR026C, strain gcn3, hits give low values 0.994 | locus YKR091W, strain srl3, hits give low values 0.991 | locus YLL001W, strain dnm1, hits give low values 0.973 | locus YLL026W, hits give low values 0.992 | locus YLL041C, strain sdh2, hits give low values 0.985 | locus YLR027C, strain aat2, hits give low values 0.999 | locus YLR039C, strain RIC1, hits give low values 1.06 | locus YLR058C, strain SHM2, hits give low values 1.01 | locus YLR102C, strain apc9, hits give low values 0.998 | locus YLR113W, strain HOG1, hits give low values 0.997 | locus YLR221C, strain rsa3, hits give low values 1.05 | locus YLR258W, strain gsy2, hits give low values 0.998 | locus YLR262C, strain YPT6 (second series), hits give low values 0.979 | locus YLR262C, strain YPT6, hits give low values 1.1 | locus YLR268W, strain sec22, hits give low values 0.999 | locus YLR320W, strain mms22, hits give low values 1.04 | locus YLR330W, strain CHS5, hits give low values 1 | locus YLR342W, strain FKS1 (second series), hits give low values 0.985 | locus YLR342W, strain FKS1, hits give low values 0.995 | locus YLR357W, strain rsc2, hits give low values 1.01 | locus YLR370C, strain arc18, hits give low values 0.977 | locus YLR371W, strain rom2, hits give low values 1.01 | locus YLR384C, strain iki3, hits give low values 0.997 | locus YLR418C, strain cdc73, hits give low values 1.03 | locus YML016C, strain PPZ1, hits give low values 1.01 | locus YML032C, strain rad52, hits give low values 1.01 | locus YML120C, strain ndi1, hits give low values 0.973 | locus YML124C, strain tub3, hits give low values 1.02 | locus YMR058W, strain fet3, hits give low values 1 | locus YMR078C, strain ctf18, hits give low values 1.02 | locus YMR125W, strain sto1, hits give low values 0.951 | locus YMR129W, hits give low values 0.989 | locus YMR205C, strain PFK2, hits give low values 0.978 | locus YMR223W, strain ubp8, hits give low values 1.01 | locus YMR231W, strain pep5, hits give low values 1 | locus YMR263W, strain SAP30, hits give low values 1.01 | locus YMR307W, strain GAS1, hits give low values 0.982 | locus YNL067W, strain RPL9B, hits give low values 1.03 | locus YNL071W, strain lat1, hits give low values 0.987 | locus YNL128W, strain TEP1, hits give low values 1 | locus YNL183C, strain NPR1, hits give low values 0.939 | locus YNL209W, strain ssb2, hits give low values 0.988 | locus YNL233W, strain BNI4, hits give low values 0.981 | locus YNL248C, strain rpa49, hits give low values 1.03 | locus YNL250W, strain rad50, hits give low values 1.01 | locus YNL271C, strain bni1, hits give low values 1.01 | locus YNL298W, strain CLA4, hits give low values 1.01 | locus YNL307C, strain MCK1, hits give low values 1 | locus YNL322C, strain KRE1 (second series), hits give low values 1.02 | locus YNR049C, strain mso1, hits give low values 0.974 | locus YNR052C, strain pop2, hits give low values 1.02 | locus YOL012C, strain htz1 0.728 | locus YOL147C, strain pex11, hits give low values 1.01 | locus YOR001W, strain rrp6, hits give low values 1.04 | locus YOR061W, strain CKA2, hits give low values 1 | locus YOR069W, strain VPS5, hits give low values 0.998 | locus YOR070C, strain gyp1, hits give low values 0.996 | locus YOR080W, strain dia2, hits give low values 1 | locus YOR083W, strain WHI5, hits give low values 0.954 | locus YOR106W, strain vam3, hits give low values 0.938 | locus YOR136W, strain idh2, hits give low values 1.02 | locus YOR144C, strain elg1, hits give low values 1.01 | locus YOR184W, strain ser1, hits give low values 1 | locus YOR231W, strain MKK1, hits give low values 0.991 | locus YOR265W, strain rbl2, hits give low values 0.989 | locus YOR270C, strain vph1, hits give low values 0.966 | locus YOR290C, strain snf2, hits give low values 0.907 | locus YOR316C, strain cot1, hits give low values 1.01 | locus YPL051W, strain arl3, hits give low values 1.01 | locus YPL055C, strain LGE1, hits give low values 0.993 | locus YPL078C, strain atp4, hits give low values 0.953 | locus YPL106C, strain sse1, hits give low values 0.976 | locus YPL240C, strain hsp82, hits give low values 1 | locus YPL256C, strain CLN2, hits give low values 0.946 | locus YPR119W, strain clb2, hits give low values 1.01 | locus YPR141C, strain kar3, hits give low values 1.02 | locus YPR163C, strain tif3, hits give low values 1.01 | locus YPR167C, strain met16, hits give low values 1.01 | strain wtn01, hits give low values 1
